# Screening data from PubChem BioAssay.
# BJeLR viability – MLPCN primary cell-based screen for lethality selective to Ras in HRASV12 cells; BJeLR (HRASV12) viability, CellTiter-Glo ATP luminescence, 48 h; inhibition, % (no concentration beside the values); 300,000 tested, 0.17% active; AID 1554, 2009; in the data active = inhibition above about 50%; inconclusive = no clear call, values can overlap the other calls
# MazF activator – activators of E. coli MazEF toxin-antitoxin RNase, primary screen, biochemical, fluorescence, uHTS; FAM/BHQ RNA-DNA oligo cleavage fluorescence, 5 h; activation, % at 20 µM; 350,000 tested, 0.32% active; AID 504720, 2011; Endoribonuclease toxin MazF (Escherichia coli (strain K12)), P0AE70; in the data active = activation above about 50%
# Target sequence (P0AE70 whole entry, looked up): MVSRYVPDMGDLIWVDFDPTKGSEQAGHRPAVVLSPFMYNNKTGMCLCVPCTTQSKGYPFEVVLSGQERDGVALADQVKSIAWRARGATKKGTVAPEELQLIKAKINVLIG
# PfHsp40 rescue – rescue of yeast from PfHsp40 toxicity, primary screen, S. cerevisiae, ATP luminescence; S. cerevisiae expressing PfHsp40, growth rescue; growth rescue, % at 12.5 µM; 340,000 tested, 0.68% active; AID 504582, 2011; in the data active = growth rescue above about 28%, passing the limit was not always enough; inconclusive = no clear call, values can overlap the other calls;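 note: yeast W303a lacking pdr1 and pdr3 grown in galactose medium; growth measured after three days at 30 °C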
# BioA inh – M. tuberculosis BioA enzyme inhibitors, primary screen, biochemical, plate reader, single point, HTS; 7,8-diaminopelargonic acid synthase BioA (Mycobacterium tuberculosis); 360,000 tested, 0.096% active; inhibition, % at 9.99 µM; purified M. tuberculosis BioA enzyme; in the data active = inhibition above about 40%; inconclusive = no clear call, values can overlap the other calls
# Y pestis TopoI – Yersinia pestis topoisomerase I inhibitors, primary screen, biochemical, cleavage product accumulation, plate reader, single point; DNA topoisomerase I (Yersinia pestis CO92); Y. pestis Topo-I cleavage product accumulation; activity, % at 10 µM; 360,000 tested, 0.064% active; AID 504884, 2011; in the data active = activity above about 50%, passing the limit was not always enough; inconclusive = no clear call, values can overlap the other calls
# SARS 3CLpro inh – SARS-CoV 3CLpro protease inhibitors, primary screen, biochemical, quenched FRET; recombinant SARS-CoV 3CLpro, quenched FRET peptide cleavage; Replicase polyprotein 1ab (Severe acute respiratory syndrome coronavirus), P0C6X7; inhibition, % at 6 µM; 290,000 tested, 0.14% active; in the data active = inhibition above about 12%
# * = called active by the depositor; u = inconclusive; x = no result given. Compounds with a hit are over-represented: about 1.1% of the library has one in this group of screens.
SMILES,BJeLR viability,MazF activator,PfHsp40 rescue,BioA inh,Y pestis TopoI,SARS 3CLpro inh
ClC1=C(Cl)C(Cl)=C(Cl)C1=C/C=C/c1ccccc1,89*,-6,1,-1,-1,-1
CCOC(=O)C1=C(C)N(C)C(C)=C(C(=O)OCC)C1c1ccccn1,-12,23,-1,x,1,2
COc1cc(/C=C2\SC(=O)NC2=O)ccc1Oc1ccc([N+](=O)[O-])cc1[N+](=O)[O-],0,-12,0,x,-13,5
CC(=O)N(c1ccc(Cl)cc1)c1cn(C(C)=O)c2ccccc12,4,4,0,3,2,1
CCC(C)(C)n1nnnc1C(c1ccncc1)N1CCN(c2cccc(OC)c2)CC1 (stereo not drawn),8,0,-2,2,-1,-4
FC(F)(F)c1nc2ccccc2n2c(-c3ccc(Cl)cc3Cl)nnc12,5,7,1,4,-4,-9
O=C(COC(=O)c1ccc([N+](=O)[O-])o1)NC1CCCc2ccccc21 (stereo not drawn),x,4,262*,-1,-11,x
C=CCC1c2cccc(C(=O)O)c2C(=O)N1c1ccc(Cl)cc1 (stereo not drawn),4,2,133*,-1,4,2
O=C(NCC[C@@H]1CC[C@@H](NS(=O)(=O)c2cccc(F)c2)[C@H](CO)O1)C1CCOCC1,x,x,x,-2,x,x
CC=Cc1ccc2n(c1=O)C[C@@H]1[C@@H](CO)[C@H](C(=O)NCC)[C@H]2N1C(=O)Nc1cc(F)ccc1F (mixture of isomers),x,x,x,-2,x,x
COc1ccc(-c2cc(-c3ccccc3O)[nH]n2)cc1,-7,0,23,x,-8,5
C[C@@H]1CCCCO[C@@H](CN(C)Cc2ccc(C(F)(F)F)cc2)[C@@H](C)CN([C@@H](C)CO)C(=O)c2cc(NS(=O)(=O)c3ccc(Cl)cc3)ccc2O1,x,x,x,2,x,x
S=c1[nH]ncn1/N=C/c1cccc(Oc2ccccc2)c1,0,4,106*,0,-2,7
C[C@@H]1CN([C@@H](C)CO)C(=O)Cc2cc(NS(C)(=O)=O)ccc2O[C@H]1CN(C)S(C)(=O)=O,x,x,x,-1,x,x
COc1ccccc1N=Cc1c(C)c(C#N)c2[nH]c3ccccc3n2c1=O,9,143*,-1,-3,-10,1
C[C@@H]1CCCCO[C@@H](CN(C)CC2CCCCC2)[C@H](C)CN([C@H](C)CO)C(=O)c2cc(NC(=O)NC3CCCCC3)ccc2O1,x,x,x,-1,x,x
COc1ccccc1S(=O)(=O)N[C@H]1C=C[C@H](CC(=O)NCc2cc(F)cc(F)c2)O[C@@H]1CO,x,x,x,-2,x,x
Cc1ccc(C(=O)C(SC(C)(C)C)n2cncn2)cc1 (stereo not drawn),8,1,467*,0,4,-4
Cc1ccc(S(=O)(=O)NCC[C@H]2CC[C@@H](NC(=O)Nc3cccc(F)c3)[C@H](CO)O2)cc1,x,x,x,30,x,x
O=C(COC(=O)c1ccc([N+](=O)[O-])o1)Nc1ccc(F)cc1,x,10,-2,-1,5,x
COc1ccccc1-c1ccc([C@H]2[C@H]3CN(Cc4ccncc4)CCCCN3[C@H]2CO)cc1,x,x,x,-2,x,x
COc1ccc(CN(C)C(=O)COC(=O)c2ccc(-c3ccccc3)cc2)c(OC)c1OC,x,2,68*,0,12,x
O=C(CCN1c2ccccc2Sc2ccccc21)OCC(=O)N1CCN(C(=O)c2ccco2)CC1,-15,-2,0,0,52*,4
C=CS(=O)(=O)c1sc(Cl)c(N2CCOCC2)c1[N+](=O)[O-],-2,-36,482*,x,-4,1
CO[C@H](CN(C)S(=O)(=O)c1ccc(Cl)cc1)[C@@H](C)CN(C(=O)Nc1ccccc1F)[C@H](C)CO,x,x,x,0,x,x
CCc1ccccc1N1C(=O)CC(N2CCc3ccccc32)C1=O (stereo not drawn),-9,-5,69*,x,-6,-1
Cc1cc(C)n(-c2nc3ccccc3nc2Nc2ccc3[nH]c(=O)[nH]c3c2)n1,-11,234*,12,x,-2,-3
